VDR inh – vitamin D3 receptor (human) inhibition | P11473 | VDR-SRC2-3 peptide fluorescence polarization, 2 h | Potency, µM, without a hit: max response, negative = inhibition, hits mostly inhibitors | 400,000 tested, 0.93% active | AID 504847; also: potency is read from the fitted curve at half-maximal effect
Target sequence (P11473 whole entry, looked up): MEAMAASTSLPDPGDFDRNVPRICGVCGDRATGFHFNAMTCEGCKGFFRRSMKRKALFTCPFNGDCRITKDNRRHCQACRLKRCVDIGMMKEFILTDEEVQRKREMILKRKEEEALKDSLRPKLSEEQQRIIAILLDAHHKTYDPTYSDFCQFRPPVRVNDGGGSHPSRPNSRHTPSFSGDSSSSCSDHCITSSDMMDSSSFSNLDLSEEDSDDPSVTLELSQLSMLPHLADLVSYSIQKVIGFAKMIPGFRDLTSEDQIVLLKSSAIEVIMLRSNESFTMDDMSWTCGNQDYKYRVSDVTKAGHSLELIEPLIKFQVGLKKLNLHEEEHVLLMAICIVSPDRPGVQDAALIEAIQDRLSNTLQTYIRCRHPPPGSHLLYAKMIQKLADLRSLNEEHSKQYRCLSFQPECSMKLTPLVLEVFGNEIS
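VDR–SRC2-3 interaction, FP format. Cmpds 23 nl via pintool, brief spin, 2 h ambient incubation.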
PLK1 PBD inh – blocks phosphopeptide binding to human PLK1 polo-box domain | P53350 | Plk1 PBD binding of FITC phosphopeptide, fluorescence polarization | Potency, µM, inactives show max response, negative = inhibition, most hits filed as inhibitors | 360,000 tested, 2.8% active | AID 720504; also: potency is read from the fitted curve at half-maximal effect; series mostly up to about 57 µM; nearly all actives have a fitted effect of over 65% in size
Sfp PPTase inh – Sfp phosphopantetheinyl transferase inhibition; Biochemical Sfp PPTase activity, qHTS; Potency, µM, for inactives: largest response in the series, negative = inhibition, actives largely listed as inhibitors; 310,000 tested, 3.5% active; AID 1490;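 also: the enzyme is Sfp with the accession as filed and its product quenches rhodamine fluorescence; potency is read from the fitted curve at half-maximal effect; 0% = enzyme reaction without inhibitor and -100% = no enzyme wells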
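Fluorescence-quenching assay with 15 nM Sfp, 5 uM rhodamine-CoA and 12.5 uM BHQ-2-labelled ybbR peptide in pH 7.6 Hepes/MgCl2 buffer. Enzyme was pre-incubated with compound for 15 min at room temperature. Rate was taken from the 30-min fluorescence change (525/598 nm).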
CCT chaperon mod – cytosolic chaperonin activity modulation; purified chaperonin ATPase assay, HTRF ADP detection, 30 min; 360,000 tested, 0.3% active; AID 651819; activity change, % (concentration not given with the values), hits read low; in the data active = activity change below about -30%
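Enzyme 40 or 20 nM (batch-dependent) in Tris pH 7.4/KCl/MgCl2/DTT; cpd 76 uM single point; ATP 10 uM; 30 min 37 °C; Transcreener ADP HTRF detection, 30 min RT; ratio 665/615.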
MmCpn inh – M. maripaludis TRiC chaperonin inhibition; 330,000 tested, 0.031% active; purified Mm-Cpn ATPase, ADP Transcreener TR-FRET; Potency, µM (titrated, usually from 76.9 µM), for the others: top-dose activity, negative = inhibition, hits mostly inhibitors; also: potency is read from the fitted curve at half-maximal effect; nearly all actives have a fitted effect of over 80% in size
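Compound-treated chaperonin, 25 nM final, turns over 10 uM ATP at 37°C for 30 min following a 10 min preincubation; ADP generated competes with ADP-d2 for Eu-cryptate antibody, lowering FRET.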
G9a block – G9a (human) methyltransferase inhibition; Q96KQ7; G9a H3K9 monomethylation, AlphaScreen, 2 h; Potency, µM (top dose mostly 102 µM), for the others: top-dose activity, negative = inhibition, hits mostly inhibitors; 350,000 tested, 8.8% active; also: potency is read from the fitted curve at half-maximal effect; nearly all actives have a fitted effect of over 75% in size
Target sequence (Q96KQ7 913-1193 limits assumed): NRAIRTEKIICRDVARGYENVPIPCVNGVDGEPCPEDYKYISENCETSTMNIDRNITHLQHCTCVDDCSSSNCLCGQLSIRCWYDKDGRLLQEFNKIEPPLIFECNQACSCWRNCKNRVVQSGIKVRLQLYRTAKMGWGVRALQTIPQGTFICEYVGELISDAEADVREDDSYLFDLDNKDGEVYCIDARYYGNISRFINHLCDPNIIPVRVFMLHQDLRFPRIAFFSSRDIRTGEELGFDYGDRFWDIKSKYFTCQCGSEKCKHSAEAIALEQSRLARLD
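Signal arises when biotinylated H3K9 peptide, once monomethylated, bridges streptavidin donor and antibody-captured acceptor beads. Enzyme at 20 nM was preincubated 15 min with test compounds; peptide 500 nM and SAM 20 uM then reacted for 2 h.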
* hit, by the source's call; u = inconclusive; x = no result given; [ ] = remark or other dose. In the library only some 10% were active in any assay of this set; here they are far more common. Unless noted, calls follow the shape of the dose curve; as a rule, active = well fitted curve in the direction sought with a large enough effect; inconclusive = small, poorly fitted or top-dose-only effect, or another doubt; inactive = no such curve, though single readings can be large; an effect the other way counts as inactive or inconclusive. Unless noted, % is scaled to controls: 0 for no effect and ±100 for the full control effect.

SMILES | VDR inh | PLK1 PBD inh | Sfp PPTase inh | CCT chaperon mod | MmCpn inh | G9a block
COc1ccc(-n2ccc(=O)c3c2CCCC3=O)cc1 | -8% | 0% | -5% | -2 | -2% | -29%
Cc1cc(C)c2c(CN3CCN(Cc4ccccc4)CC3)cc(=O)oc2c1C | -3% | -8% | -7% | 0 | -2% | 50µM*
CCCC(=O)N(c1ccc2oc(-c3ccccc3)c(C(=O)OCC)c2c1)S(=O)(=O)c1ccc(C)cc1 | -18% | x | x | x | x | -17%[59 µM]
COC(=O)C1CCN(C(=O)COC(=O)c2ccc3[nH]c4c(c3c2)CCCC4)CC1 | 6% | 4% | x | -1 | 1% | 50µM*
COc1ccccc1OCCOc1ccc(/C=C2/C(=N)N3OC(C)=CC3=NC2=O)cc1OC | -14% | -15% | 8% | -11 | 1% | 71µM*
Cc1ccccc1NS(=O)(=O)c1ccc2[nH]cc(C(=O)N3CCCC3)c(=O)c2c1 | 1% | x | x | x | x | -28%[59 µM]
O=c1[nH]c(/C=C\c2cccnc2)c([N+](=O)[O-])c(=O)[nH]1 | -11% | 27µM* | -24% | -1 | -20% | -26%
O=C1S/C(=C\c2ccc(N3CCOCC3)o2)C(=O)N1Cc1ccc(F)cc1 | u | 36% | 2µM* | -1 | -1% | u
COCCCNC(=O)c1ccc(Cn2c(=O)c3cccn3c3cccnc32)cc1 | 0% | x | x | x | x | 1%[59 µM]
Cc1cc(C)cc(N2C(=O)CSC23C(=O)N(CC(=O)NC2CCCCC2)c2ccccc23)c1 (stereo not given) | 11% | x | x | x | x | -27%[59 µM]
COc1cc(C2CC(=O)N(Cc3ccc(F)cc3)c3ccccc3S2)cc(OC)c1OC (stereo not given) | -21% | x | x | x | x | -27%[59 µM]
c1ccc(-n2c(SCc3ccncc3)nnc2-c2ccco2)cc1 | 0% | -9% | 28µM* | -2 | -6% | u
COc1ccc(CN(CCN(C)C)Cc2ccccc2)c(OC)c1 | -16% | -6% | u | -1 | 1% | 8.9µM*
O=C(O)c1cccc(N/N=C/c2cn(-c3ccccc3)nc2-c2cccs2)c1 | -4% | u | -8% | 2 | 0% | 35µM*
CCN1CCN(Cc2ccc(NC(=O)c3cc(NC(=O)C(=O)c4c[nH]c5ccccc45)cc(OC)c3)cc2C(F)(F)F)CC1 | 48% | -8% | 50µM* | -2 | -24% | 1%[12.7 µM]
CCCC(=O)NC(=S)Nc1cccc(-c2nc3ncccc3o2)c1 | 12% | -10% | -5% | -2 | u | 22µM*
CO[C@@H]1COC(=O)[C@H](C)NC(=O)C/C=C\[C@@H](C)[C@H](OC)COC(=O)[C@H](C)NC(=O)C/C=C\[C@H]1C | x | x | 23% | x | x | x
O=C(COc1ccccc1)NC(=S)N1CCc2ccccc21 | -13% | -9% | 9% | -2 | 1% | 28µM*
O=[N+]([O-])c1cccc2ccc(/C=C/c3ccc(C(F)(F)F)cc3)nc12 | -9% | -4% | u | 0 | 2% | 35µM*
Cc1ccc(C(=O)NCCc2ccc(S(N)(=O)=O)cc2)cc1-n1cnc2cccnc21 | -1% | x | x | x | x | u
Cc1cc(C)c2c(=O)c3c(oc2c1)C(=O)N(Cc1ccco1)C3c1ccccc1F (stereo not given) | 0% | x | x | x | x | 3%[59 µM]
CC1CC2=C(NC(=S)NC2c2ccccc2F)/C(=C/c2ccccc2F)C1 (stereo not given) | u | u | u | -7 | 1% | 18µM*
CCc1ccc(-n2nc3cc(C)c(NC(=O)c4cc(Cl)ccc4OC)cc3n2)cc1 | -12% | x | x | x | x | 14µM*
O=C(CCNc1cccc(F)c1)c1cc2ccccc2o1 | u | u | -1% | -1 | -23% | 10µM*
COc1ccccc1OCCSc1nc2ccc([N+](=O)[O-])cc2s1 | 4% | -16% | 9% | 0 | -1% | 13µM*
SMILES | VDR inh | PLK1 PBD inh | Sfp PPTase inh | CCT chaperon mod | MmCpn inh | G9a block
Cc1ccc(C2=Nc3ccccc3N(CC(=O)Nc3ccccc3F)C(=O)C2)cc1C | 12% | x | x | x | x | 7%[59 µM]
Cc1ccc(N2CC(C(=O)N3CCC4(CC3)CC(=O)c3ccccc3O4)CC2=O)cc1 (stereo not given) | 3% | 3% | x | 0 | -1% | -17%[0.501 µM]
Cc1n[nH]c(=O)c2c(NC(=O)CSc3nnnn3-c3ccc(O)cc3)oc(C)c12 | -3% | -21% | x | -3 | 1% | 5%[0.501 µM]
CCCCCCSC1=C(C#N)C(=O)NC2(CCCCC2)S1 | u | 27µM* | 19% | 4 | 1% | 13µM*
CCN1CCN(Cc2oc(CO)cc(=O)c2O)CC1 | 13% | -6% | -7% | -2 | 0% | 1.8µM*
CCN(C(=O)c1coc(=O)c2ccccc12)c1ccccc1C | -3% | x | x | x | x | -22%[59 µM]
N#C/C(=C/N1CCOCC1)c1ccccc1 | 11% | -8% | 8% | -3 | -8% | -2%
Cc1sc2nc(C3CC3)nc(N3CCN(C(=O)c4ccccc4F)CC3)c2c1C | -16% | -6% | -30% | -1 | -8% | 45µM*
CN(C)c1ccc(CNCCC2CCOC(C)(C)C2)cc1 (stereo not given) | x | x | 11% | x | -2% | 45µM*
CC1CCN(C(=S)NC(=O)C2CCCCC2)CC1 | -1% | -1% | 9% | -1 | -1% | -31%[59 µM]
NC(N)=NCCC[C@H](N)C(=O)NCC(=O)N[C@@H](CC(=O)O)C(=O)O | 8% | x | -5% | x | x | x
Nc1nc(C2C(=O)CCCC2=O)cs1 | -7% | -4% | 56µM* | -1 | -5% | -2%[12.7 µM]
O=C(CCC(=O)N1Cc2ccccc2Oc2ncccc21)NCc1ccccc1Cl | -11% | x | x | x | x | -16%[59 µM]
COc1ccc(C)cc1NC(=O)N(C(C)C)C1CCN(C(C)=O)CC1 | 2% | x | x | x | x | 10%[59 µM]
COc1cccc(CC(=O)Nc2ccc(N3CCOCC3)c(S(=O)(=O)Nc3ccccc3OC)c2)c1 | -4% | u | x | 1 | x | x
Cc1ccc(N2CCn3c2nc2c3c(=O)n(CCCc3ccccc3)c(=O)n2C)cc1C | 6% | x | x | x | x | 0%[59 µM]
Cc1cc2oc(C(=O)N(Cc3ccccc3)C3CCS(=O)(=O)C3)cc(=O)c2cc1C (stereo not given) | -1% | x | x | x | x | -3%[59 µM]
COc1ccc(CC(=O)Nc2sc3c(c2C(=O)Nc2ccc(C)cc2)CCCCC3)cc1 | u | x | x | x | x | 10µM*
O=[N+]([O-])c1ccc(Sc2ccc(F)cc2)nc1 | -12% | 1% | x | 1 | x | x
Cc1cccc(NC(=S)NN2CCN(C)CC2)c1 | 16% | -2% | -12% | -3 | 2% | 56µM*
Cc1ccc(NC(=O)Cn2ccn(-c3ccc(F)c(F)c3)c(=O)c2=O)cc1C | 7% | x | x | x | x | -2%[59 µM]
C[C@H]1COc2c(N3CCN(C)CC3)c(F)cc3c(=O)c(C(=O)NCc4ccco4)cn1c23 | 3% | x | -2% | x | x | x
Cc1cccc(NC(=O)c2sc(-n3nc(C)c(CCC(C)C)c3C)nc2C)c1 | -8% | x | x | x | x | u

Screens (PubChem)
